This note sets out measurements from the supplement of paper PMC10338343.

± gives the standard deviation. Whole data set: some 8,200 sequences, median “pre-steady-state target cleavage rate” near 0.024, cut for the highest 2% near 1.3. This excerpt belongs to a sample that is enriched for the highest values.

The test has as its system MIWI (PIWIL1) piRISC loaded with L1MC piRNA (30 nt). The experiment in a line: pre-steady-state target cleavage rate (min^-1); MIWI and MILI are mouse PIWI proteins and EfPiwi is from a freshwater sponge; tags in brackets are library labels; higher = faster piRNA-guided slicing of the target. The settings on record: guide: L1MC piRNA 5'p-UAACUAAAUACUAUGCAAGCUGUAGGUCCU
The method, boiled down:
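At 33 °C in HEPES–potassium acetate buffer, a transcribed, DNA-blocked target RNA library […] was exposed for 0–8 or 0–960 min to 1 nM active affinity-purified piRISC carrying a single synthetic guide, with or without 500 nM GTSF1 partner protein. Uncleaved targets were sequenced and normalised to depth and to weakly complementary targets. With three trials pooled and k3 capped at 0.0001 min^-1, a burst-and-steady-state fit produced the pre-steady-state cleavage rate.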

The mark [1] stands for this setting: auxiliary factor: 500 nM mouse GTSF1.
[2] abbreviates: auxiliary factor: none (no GTSF1).
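Also: 1 nM active piRISC with 0.1 nM target library at 33 °C single turnover.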

For UGCACCUAGAGCUUGCAUAGUAUUUAGUUA, the “pre-steady-state target cleavage rate” value stood at 1.2 ± 0.25 under setting [1] and 0.0155 ± 0.0045 under setting [2].

With UCCUGGUAUAGCUUGCAUAGUAUUUAGUUA, the “pre-steady-state target cleavage rate” value reads like this: under setting [1], 1.02 ± 0.043; under setting [2], 0.0597 ± 0.012.

Turning to UCGACCUACAGCAUGCAUAGUAUUUAGUAA, the “pre-steady-state target cleavage rate” value is 0.99 ± 0.072 under setting [1] and 0.0189 ± 0.0064 under setting [2].

For the sequence UCGACAUACAGCUUGCAUAGUAUUUAGUUA, the “pre-steady-state target cleavage rate” value runs as follows: under setting [1], 1.38 ± 0.043; under setting [2], 0.071 ± 0.012.

With UCGACCUUCAGCUUGCAAAGUAUUUAGUUA, the “pre-steady-state target cleavage rate” value is 1.33 ± 0.045 under setting [1] and 0.0401 ± 0.0087 under setting [2].

For the sequence UGGACCUACAGGUUGCAUAGUAAUUAGUUA, the “pre-steady-state target cleavage rate” value under setting [1] stood at 0.731 ± 0.055 and the “pre-steady-state target cleavage rate” value under setting [2] worked out at 0.0177 ± 0.0042.

For the sequence “UCCUGGAUCAGCUUGCAUAGUAUUUAGUUU [g2:g22:cont:t1U]”, the “pre-steady-state target cleavage rate” value runs as follows: under setting [1], 1.54 ± 0.089; under setting [2], 0.0667 ± 0.016.

Regarding UCCUGCUACAGCUUGCAUAGUAUUUAGUUUA, the “pre-steady-state target cleavage rate” value worked out at 1.17 ± 0.077 under setting [1] and 0.0574 ± 0.012 under setting [2].

Consider UCCUCCUACAGCUUGCAUGUAUUUAGUUA, for which the “pre-steady-state target cleavage rate” value runs as follows: under setting [1], 0.428 ± 0.051; under setting [2], 0.00445 ± 0.0018.

UCGUCCUACACCUUGCAUAGUAUUUAGUUA: the “pre-steady-state target cleavage rate” value under setting [1] stood at 0.986 ± 0.045 and the “pre-steady-state target cleavage rate” value under setting [2] came out at 0.0586 ± 0.0084.

As for UCCACCUACAGCUUGCAUAGUAUUUACUUA, the “pre-steady-state target cleavage rate” value runs as follows: under setting [1], 0.378 ± 0.044; under setting [2], 0.0369 ± 0.0085.

UCCUGGAUCAGCUUGUAUAGUAUUUAGUUA: the “pre-steady-state target cleavage rate” value under setting [1] worked out at 1.64 ± 0.1 and the “pre-steady-state target cleavage rate” value under setting [2] worked out at 0.0468 ± 0.012.

In the case of UCCUGGAUGUGCUUGCAUACUAUUUAGUUA, the “pre-steady-state target cleavage rate” value runs as follows: under setting [1], 0.0877 ± 0.01; under setting [2], 0.0191 ± 0.0037.

As for UGGACCUACAGCUUGCAUAGUAUUAUAGUUA, the “pre-steady-state target cleavage rate” value under setting [1] worked out at 1.24 ± 0.062 and the “pre-steady-state target cleavage rate” value under setting [2] was determined as 0.052 ± 0.011.

In the case of UCCUCCUACAGCGUUGCAUAGUAUUUAGUUA, the “pre-steady-state target cleavage rate” value was 0.96 ± 0.057 under setting [1] and 0.0256 ± 0.0045 under setting [2].

On to UCCUGCUACCGCUUGCAUAGUAUUUAGUUA, for which the “pre-steady-state target cleavage rate” value under setting [1] was determined as 1.1 ± 0.1 and the “pre-steady-state target cleavage rate” value under setting [2] was found to be 0.0571 ± 0.011.

With UGGACGUACAGCUUGCAUAGUUUUUAGUUA, the “pre-steady-state target cleavage rate” value came out at 0.35 ± 0.015 under setting [1] and 0.0389 ± 0.0097 under setting [2].

With UCCUCCUACACGUUGCAUAGUAUUUAGUAA, the “pre-steady-state target cleavage rate” value was found to be 0.507 ± 0.035 under setting [1] and 0.00568 ± 0.0015 under setting [2].

Take AGGACCUACUGCAUGCAUAGUAUUUAGUUA: the “pre-steady-state target cleavage rate” value came out at 1.3 ± 0.06 under setting [1] and 0.0566 ± 0.01 under setting [2].

Turning to AGGACCUUCAGCUUGCAAAGUAUUUAGUUA, the “pre-steady-state target cleavage rate” value is, setting by setting: under setting [1], 1.3 ± 0.051; under setting [2], 0.0464 ± 0.0089.

Consider UCCUGGAUGAGCUACCAUAGUAUUUAGUUA, for which the “pre-steady-state target cleavage rate” value under setting [1] came to 0.0107 ± 0.0041.

On to UCGACCUUCAGCUUGGAUAGUAUUUAGUUA, for which the “pre-steady-state target cleavage rate” value turned out to be 1.49 ± 0.05 under setting [1] and 0.0525 ± 0.0074 under setting [2].

For UGCACGUACAGCUUGCAUAGUAUUUAGUUA, the “pre-steady-state target cleavage rate” value is, setting by setting: under setting [1], 1.26 ± 0.045; under setting [2], 0.0736 ± 0.01.

Regarding UCCUCGUUCAGCUUGCAUAGUAUUUAGUUA, the “pre-steady-state target cleavage rate” value is, setting by setting: under setting [1], 1.4 ± 0.041; under setting [2], 0.0653 ± 0.014.

In the case of UGGAGCUAGAGCUUGCAUAGUAUUUAGUUA, the “pre-steady-state target cleavage rate” value under setting [1] was determined as 0.707 ± 0.048 and the “pre-steady-state target cleavage rate” value under setting [2] was 0.0402 ± 0.0068.

For UGGACCUACAGCUUGCAUAGUAUUAAGAUA, the “pre-steady-state target cleavage rate” value is 0.174 ± 0.028 under setting [1] and 0.00558 ± 0.0024 under setting [2].

Consider UCCACCUACACCAUGCAUAGUAUUUAGUUA, for which the “pre-steady-state target cleavage rate” value is, setting by setting: under setting [1], 0.719 ± 0.036; under setting [2], 0.0161 ± 0.003.

In the case of AGGAGCUUCAGCUUGCAUAGUAUUUAGUUA, the “pre-steady-state target cleavage rate” value runs as follows: under setting [1], 1.48 ± 0.047; under setting [2], 0.0864 ± 0.015.

As for UCCUGCAACAGCUUGCUUAGUAUUUAGUUA, the “pre-steady-state target cleavage rate” value by setting is: under setting [1], 1.4 ± 0.097; under setting [2], 0.0478 ± 0.013.

For AGGACCUACAGCUAGCAUAGUAUUUAGUAA, the “pre-steady-state target cleavage rate” value is, setting by setting: under setting [1], 0.836 ± 0.073; under setting [2], 0.0193 ± 0.0066.

Turning to UCCUGCUACAGCUUGCAUUAGUAUUUAGUUA, the “pre-steady-state target cleavage rate” value under setting [1] worked out at 0.0188 ± 0.0083.

Turning to AGGACCUACACCUUGCAUAGUAUUUAGUAA, the “pre-steady-state target cleavage rate” value runs as follows: under setting [1], 0.838 ± 0.068; under setting [2], 0.0538 ± 0.0089.

UCCUGCUACAGCUUGCUUAGUAUUUAGUUA: the “pre-steady-state target cleavage rate” value came out at 0.987 ± 0.056 under setting [1] and 0.0337 ± 0.008 under setting [2].

Turning to UGGACUACAGCUUGCAUAGUAUUUAGUUA, the “pre-steady-state target cleavage rate” value came to 1.34 ± 0.053 under setting [1] and 0.0823 ± 0.013 under setting [2].

UCCUGGAACAGCUUGCAGUAGUAUUUAGUUA: the “pre-steady-state target cleavage rate” value under setting [1] came to 0.00503 ± 0.0043.

In the case of UCCUGGAUGAGCUUGCUUAGUAUUUACUUA, the “pre-steady-state target cleavage rate” value runs as follows: under setting [1], 0.254 ± 0.042; under setting [2], 0.0202 ± 0.005.

On to UCCUGAUACAGCUUGCAUAGUAUUUAGUUA, for which the “pre-steady-state target cleavage rate” value is, setting by setting: under setting [1], 1.15 ± 0.046; under setting [2], 0.0816 ± 0.017.

For the sequence UCCUGGAACAGCUUGCAUAUAUUUAGUUA, the “pre-steady-state target cleavage rate” value was found to be 0.0784 ± 0.011 under setting [1] and 0.0034 ± 0.0028 under setting [2].
